# Counter-ions that a name gives are not always drawn. ± gives the standard deviation of the averaged measurements.
# Tests used:
# Assay in all cases: growth (OD600 after 10 h); higher = more growth (less inhibition)
# [1] = test system: E. coli TESEC Alr+ wild-type control; conditions: compound 0.1 mM; raw OD600 reference: median of DMSO wells 0.241, cell-free background 0.041
# Method: (§1)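 TESEC Mtb Alr E. coli, or the Alr+ wild-type control, in 384-well plates with Prestwick library compounds at 0.1 mM and 1% DMSO, across arabinose induction levels of 1E3 to 1E7 nM. Growth is read as OD600 after 10 h at 37 °C in triplicate biological replicates.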
# [2] = test system: E. coli TESEC Mtb Alr; conditions: compound 0.1 mM
# Method: as §1
# [3] = test system: E. coli TESEC Mtb Asd; conditions: compound 0.1 mM
# Method: (§2)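 TESEC E. coli strains in which the native enzyme is deleted and replaced by arabinose-inducible Mtb Asd, DapB, CysH or TrpD, each grown in its selective medium. Strains were screened against the Prestwick library at 0.1 mM and 1% DMSO in 384-well format at low and high arabinose induction. Growth is read as OD600 after 10 h in triplicate.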
# [4] = test system: E. coli TESEC Mtb DapB; conditions: compound 0.1 mM
# Method: as §2
# [5] = test system: E. coli TESEC Alr+ wild-type control; conditions: compound 0.1 mM; raw OD600 reference: median of DMSO wells 0.49, cell-free background 0.052
# Method: (§3)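 TESEC Mtb Alr E. coli (ΔaraC ΔtolC ΔentC Δalr ΔdadX, arabinose-inducible Mtb Alr) or the Alr+ wild-type control strain, grown in defined M9-fructose medium without D-alanine in 96-well plates with Prestwick library compounds at 0.1 mM and 1% DMSO. Low Alr induction is 0.1 µM arabinose and high induction is 10 mM arabinose.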
# [6] = test system: E. coli TESEC Mtb Alr; conditions: compound 0.1 mM; remark: listed apart in the source
# Method: as §3
# [7] = arabinose 1000 nM, raw OD600 reference: median of DMSO wells 0.294, cell-free background 0.041
# [8] = arabinose 10000 nM, raw OD600 reference: median of DMSO wells 0.264, cell-free background 0.041
# [9] = arabinose 100000 nM, raw OD600 reference: median of DMSO wells 0.201, cell-free background 0.041
# [10] = arabinose 1000000 nM, raw OD600 reference: median of DMSO wells 0.193, cell-free background 0.041
# [11] = arabinose 10000000 nM, raw OD600 reference: median of DMSO wells 0.146, cell-free background 0.041
# [12] = arabinose induction (level): High, raw OD600 reference: median of DMSO wells 0.331, cell-free background 0.041
# [13] = arabinose induction (level): Low, raw OD600 reference: median of DMSO wells 0.417, cell-free background 0.041
# [14] = arabinose induction (level): High, raw OD600 reference: median of DMSO wells […], cell-free background 0.041
# [15] = arabinose induction (level): Low, raw OD600 reference: median of DMSO wells 0.227, cell-free background 0.041
# [16] = arabinose 100 nM, raw OD600 reference: median of DMSO wells 0.413, cell-free background 0.052
# [17] = arabinose 10000000 nM, raw OD600 reference: median of DMSO wells […], cell-free background 0.052
Compound,growth [1],"growth [2, 7]","growth [2, 8]","growth [2, 9]","growth [2, 10]","growth [2, 11]","growth [3, 12]","growth [3, 13]","growth [4, 14]","growth [4, 15]",growth [5],"growth [6, 16]","growth [6, 17]"
NC(N)=Nc1nc(CSCC/C(N)=N/S(N)(=O)=O)cs1 [Famotidine],0.248 ± 0.0073,0.298 ± 0.013,0.273 ± 0.014,0.203 ± 0.03,0.187 ± 0.0063,0.151 ± 0.011,0.348 ± 0.074,0.436 ± 0.038,0.206 ± 0.043,0.203 ± 0.025,0.465 ± 0.058,0.413 ± 0.0053,0.328 ± 0.014
CCN1C(=O)NC(c2ccccc2)C1=O (configuration not stated) [Ethotoin],0.244 ± 0.0096,0.304 ± 0.008,0.254 ± 0.0063,0.191 ± 0.009,0.187 ± 0.006,0.142 ± 0.0016,0.434 ± 0.031,0.446 ± 0.014,0.217 ± 0.01,0.243 ± 0.051,0.448 ± 0.012,0.4121 ± 0.0041,0.353 ± 0.017
COc1ccc2[nH]c([S+]([O-])Cc3ncc(C)c(OC)c3C)nc2n1 (configuration not stated) [Tenatoprazole],0.202 ± 0.008,0.192 ± 0.0066,0.227 ± 0.012,0.128 ± 0.0093,0.0829 ± 0.0019,0.134 ± 0.0048,0.388 ± 0.031,0.379 ± 0.065,0.184 ± 0.0083,0.201 ± 0.017,0.35 ± 0.01,0.397 ± 0.013,0.196 ± 0.035
CC[C@H](c1ccc(O)cc1)[C@@H](CC)c1ccc(O)cc1 [Hexestrol],0.0495 ± 0.0091,0.048 ± 0.0092,0.0398 ± 0.00072,0.0479 ± 0.0054,0.0459 ± 0.0019,0.0616 ± 0.024,0.0495 ± 0.0033,0.0486 ± 0.0013,0.0653 ± 0.019,0.054 ± 0.0072,0.054 ± 0.0093,0.0666 ± 0.025,0.05173 ± 0.0004
COc1ccc(-c2ccc3cc(C(=O)O)ccc3c2)cc1C12CC3CC(CC(C3)C1)C2 [Adapalene],0.2339 ± 0.00031,0.282 ± 0.014,0.26 ± 0.0041,0.185 ± 0.013,0.223 ± 0.016,0.125 ± 0.0023,0.231 ± 0.0037,0.298 ± 0.079,0.193 ± 0.013,0.249 ± 0.028,0.483 ± 0.01,0.435 ± 0.014,0.402 ± 0.085
Cc1cccc(N(C)C(=S)Oc2ccc3ccccc3c2)c1 [Tolnaftate],0.255 ± 0.019,0.272 ± 0.02,0.268 ± 0.012,0.165 ± 0.016,0.11 ± 0.011,0.163 ± 0.0066,0.281 ± 0.07,0.246 ± 0.047,0.174 ± 0.012,0.243 ± 0.029,0.465 ± 0.0063,0.384 ± 0.015,0.264 ± 0.064
S=c1[nH]cnc2nc[nH]c12 [Mercaptopurine],0.062 ± 0.002,0.0619 ± 0.0038,0.0528 ± 0.0011,0.0694 ± 0.0044,0.0545 ± 0.0019,0.0747 ± 0.0012,0.176 ± 0.021,0.167 ± 0.01,0.202 ± 0.01,0.211 ± 0.004,0.234 ± 0.018,0.334 ± 0.017,0.113 ± 0.01
N=C(N)NC(=O)Cc1c(Cl)cccc1Cl [Guanfacine hydrochloride],0.241 ± 0.0058,0.287 ± 0.0063,0.26 ± 0.0052,0.236 ± 0.018,0.143 ± 0.0065,0.165 ± 0.0022,0.43 ± 0.13,0.444 ± 0.018,0.19 ± 0.015,0.214 ± 0.026,0.485 ± 0.018,0.406 ± 0.0086,0.329 ± 0.018
CN(C)CCC=C1c2ccccc2COc2ccccc21 [Doxepin hydrochloride],0.199 ± 0.018,0.245 ± 0.0099,0.262 ± 0.011,0.178 ± 0.0063,0.134 ± 0.0022,0.144 ± 0.0036,0.186 ± 0.034,0.326 ± 0.032,0.169 ± 0.013,0.182 ± 0.013,0.472 ± 0.033,0.41 ± 0.0055,0.342 ± 0.046
CC(=O)OCC(=O)[C@@]12OC(C)(C)O[C@@H]1C[C@H]1[C@@H]3C[C@H](F)C4=CC(=O)C=C[C@]4(C)[C@@]3(F)[C@@H](O)C[C@@]12C [Fluocinonide],0.229 ± 0.0095,0.279 ± 0.012,0.275 ± 0.01,0.195 ± 0.015,0.213 ± 0.041,0.163 ± 0.037,0.434 ± 0.046,0.505 ± 0.0079,0.222 ± 0.013,0.234 ± 0.033,0.499 ± 0.058,0.432 ± 0.041,0.344 ± 0.033
Cc1cnc(C(=O)O)c[n+]1[O-] [Acipimox],0.244 ± 0.006,0.304 ± 0.025,0.247 ± 0.0063,0.218 ± 0.029,0.1751 ± 0.0015,0.1397 ± 0.00085,0.263 ± 0.085,0.282 ± 0.065,0.199 ± 0.013,0.217 ± 0.021,0.497 ± 0.06,0.41 ± 0.009,0.338 ± 0.021
CC(C)n1c(/C=C/C(O)CC(O)CC(=O)O)c(-c2ccc(F)cc2)c2ccccc21 (configuration not stated) [Fluvastatin sodium salt],0.165 ± 0.0024,0.247 ± 0.017,0.192 ± 0.0063,0.187 ± 0.015,0.0938 ± 0.0088,0.157 ± 0.0043,0.216 ± 0.066,0.32 ± 0.052,0.17 ± 0.0096,0.199 ± 0.02,0.401 ± 0.012,0.394 ± 0.03,0.235 ± 0.0099
CN(C)CCCC1(c2ccc(F)cc2)OCc2cc(C#N)ccc21 (configuration not stated) [Citalopram Hydrobromide],0.207 ± 0.0054,0.272 ± 0.011,0.25 ± 0.0072,0.173 ± 0.0067,0.155 ± 0.0054,0.138 ± 0.0049,0.289 ± 0.024,0.397 ± 0.051,0.191 ± 0.022,0.211 ± 0.017,0.476 ± 0.068,0.4152 ± 0.0024,0.321 ± 0.017
CC(C)NCC(O)c1ccc(NS(C)(=O)=O)cc1 (configuration not stated) [Sotalol hydrochloride],0.163 ± 0.0095,0.206 ± 0.0064,0.254 ± 0.0096,0.173 ± 0.025,0.138 ± 0.0027,0.142 ± 0.0089,0.242 ± 0.084,0.377 ± 0.056,0.181 ± 0.016,0.221 ± 0.016,0.433 ± 0.0053,0.402 ± 0.012,0.359 ± 0.025

# From the supplement of paper PMC9262897, “Low-cost anti-mycobacterial drug discovery using engineered E. coli” (Nature Communications, 2022)
